Reference: PubChem BioAssay (EPA / NIEHS)
Active and inactive are the calls of the source. Rule for the calls: active = hit-call score of the fitted dose curve at least 0.9, where 1 is the maximum; inconclusive = response in the unintended direction; inactive = score below 0.9.

Each compound was assayed on rat Monoamine Oxidase, MAO-A, Central (MAOAC), gene 29253 (assay: NVS_ENZ_rMAOAC: NovaScreen (NVS) Enzymatic Assay for rat Monoamine Oxidase, MAO-A, Central (MAOAC) (AID 2283243);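 note: potency refers to inhibition seen as signal drop below DMSO baseline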).
Experimental: NVS_ENZ_rMAOAC is a biochemical, single-readout assay that uses extracted gene-proteins from Rat brain in a tissue-based cell-free assay. Measurements were taken 1.5 hours after chemical dosing in a 96-well plate.NVS_ENZ_rMAOAC is one of one assay component(s) measured or calculated from the NVS_ENZ_rMAOAC assay. It is designed to make measurements of enzyme activity, a form of enzyme reporter, as detected with scintillation counting signals by Lysate-based radiodetection technology.Data from the assay component NVS_ENZ_rMAOAC was analyzed into 1 assay endpoint. This assay endpoint, NVS_ENZ_rMAOAC, was analyzed in the positive analysis fitting direction relative to DMSO as the negative control and baseline of activity. Using a type of enzyme reporter, loss-of-signal activity can be used to understand changes in the enzymatic activity as they relate to the gene Maoa. Furthermore, this assay endpoint can be referred to as a primary readout, because this assay has produced multiple assay endpoints where this one serves a enzymatic activity function. To generalize the intended target to other relatable targets, this assay endpoint is annotated to the oxidoreductase intended target family, where the subfamily is monoamine oxidase.
Binding assays used specific radioligands (tritiated, iodinated) with non-radioactive competitive displacement ligands in agonist or antagonist protocols (as indicated) and various reference compounds and inhibitors to titrate specific binding to receptors and transporters. Most enzyme assays (CYPs, kinases, phosphatases, proteases, HDACs) used recombinant protein and specific substrates (fluorescence mostly, some colorimetric and radioactive) and inhibitors, followed by a biochemical separation of substrate and product. All assays for the biochemical HTS were initially run in duplicate at a single concentration (10 uM for CYP450 assays and 25 uM for all others). […] Each assay was run with positive and negative controls, and concurrent controls on every plate. The follow-up (secondary) screen tested active chemical-pairs in concentration series, as well as a few additional assays not tested in the primary screen, some selected negative inactives, and several cases re-run in the concentration series for confirmatory purposes.

Row | Compound | outcome | AC50
1 | Nc1ccc(Cl)cc1N | inactive | –
2 | [Cl-].[Cl-].[Hg+2] | inactive | –
3 | Nc1ccc([N+](=O)[O-])cc1 | – | 36.3 µM (active)
4 | CN(C)C(=O)Nc1ccc(Cl)cc1 | – | 25 µM (active)
5 | O=C(N[C@H](c1ccccc1)[C@@H]1CN2CCC1CC2)c1c(Cl)ccc(C(F)(F)F)c1Cl | – | 37.5 µM (active)
6 | Nc1ccc(N=Nc2ccccc2)cc1 | – | 10.6 µM (active)
7 | CCOc1cccc(C2(N3CCN(c4ccccc4)CC3)CCC(C)CC2)c1 (stereo not given) | – | 4.53 µM (active)
8 | CN(C)c1ccc(C(=O)c2ccc(N(C)C)cc2)cc1 | – | 5.33 µM (active)
9 | Oc1ccc2ccc3cccc4ccc1c2c34 | – | 0.255 µM (active)
10 | Nc1ccc(Oc2ccc(N)cc2)cc1 | – | 11.3 µM (active)
